Values joined by “and” are separate entries in the source; they are usually repeats but may differ in a detail not shown here. Equal values may be shown once. Inconclusive results are not listed. Active and inactive are the calls of the source. Calls follow the shape of the dose curve; as a rule, active = well fitted curve in the direction sought with a large enough effect; inconclusive = small, poorly fitted or top-dose-only effect, or another doubt; inactive = no such curve, though single readings can be large or run the other way.
Assay: qHTS Assay for Identifying Gametocytocidal Compounds (AID 743244);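 as to max response: actives lower the fluorescent signal which means gametocytes are killed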
Settings: P. falciparum 3D7 stage III-V gametocytes, alamarBlue, 72 h; max response: stronger effect = lower value
Method in brief: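 A resazurin-based viability read-out was applied to mature P. falciparum gametocytes: 72 h compound treatment, then 24 h dye incubation, with falling fluorescence signalling gametocytocidal effect.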
% is scaled to controls: 0 for no effect and ±100 for the full control effect; potency is read from the fitted curve at half-maximal effect.

SMILES	max response	Potency
COc1ccc(CCN(C)CCCN2CCc3cc(OC)c(OC)cc3CC2=O)cc1OC	-9.4% (inactive)	–
CCCCC(CC)CN1CN(CC(CC)CCCC)CC(C)(N)C1 (stereo not given)	4.3% (inactive)	–
CC(=C(CCOC(=O)C(C)C)SSC(CCOC(=O)C(C)C)=C(C)N(C=O)Cc1cnc(C)nc1N)N(C=O)Cc1cnc(C)nc1N	-5.02% (inactive)	–
CCCCNc1ccc(C(=O)OCCOCCOCCOCCOCCOCCOCCOCCOCCOC)cc1	-1.52% (inactive)	–
CCOC(=O)c1ccc(N)cc1	11.9% (inactive)	–
O=C1OC2(c3ccccc31)c1cc(Br)c(O)c(Br)c1Oc1c2cc(Br)c(O)c1Br	-3.43% (inactive)	–
c1ccc(CC2=NCCN2)cc1	-3.06% (inactive)	–
O=C(Nc1cccc(C2=NCCN2)c1)Nc1cccc(C2=NCCN2)c1	-7.84% (inactive)	–
CCc1cc(Cl)c(OC)c(C(=O)NC[C@@H]2CCCN2CC)c1O	-8.19% (inactive) and -10.7% (inactive) and 19.5% (inactive)	–
CCCCCCCCCCCCOCCOCCOCCOCCOCCOCCOCCOCCOCCO	14.7% (inactive)	–
O=S(c1cc(Cl)cc(Cl)c1O)c1cc(Cl)cc(Cl)c1O	11.4% (inactive)	–
NC(=O)n1c(O)c(C(=O)c2cccs2)c2cc(Cl)ccc21	-6.13% (inactive)	–
CCCCNC(=O)NS(=O)(=O)c1ccc(N)cc1	19.8% (inactive)	–
CCN(CC)CCNC(=O)c1cc(Br)c(N)cc1OC	-8.23% (inactive)	–
Cc1ccccc1OCC(O)CO (stereo not given)	-6.04% (inactive)	–
Cc1cccc(C)c1NC(=O)CN1CCCC1	20.5% (inactive)	–
CC(=O)O[C@]1(C(C)=O)CC[C@H]2[C@@H]3C=C(C)C4=CC(=O)CC[C@]4(C)[C@H]3CC[C@@]21C	3.72% (inactive)	–
N/C(=N\N=C\c1ccc(Cl)cc1)N/N=C/c1ccc(Cl)cc1	0.563% (inactive)	–
CC(=O)OC[C@H]1O[C@@H](n2ncc(=O)[nH]c2=O)[C@H](OC(C)=O)[C@@H]1OC(C)=O	13.3% (inactive)	–
CC1CCc2c(N3CCC(O)CC3)c(F)cc3c(=O)c(C(=O)O)cn1c23 (stereo not given)	21.4% (inactive)	–

SMILES	max response	Potency
CN1CCN(CCC(=O)N2c3ccccc3Sc3ccc(C(F)(F)F)cc32)CC1	2.75% (inactive)	–
c1ccc(-c2nc[nH]c2-c2ccccc2)cc1	-4.96% (inactive)	–
O=C1OC(CN2CCOCC2)CN1/N=C/c1ccc([N+](=O)[O-])o1 (stereo not given)	-7.98% (inactive)	–
O=C(CCN1CCN2CCCC2C1)N1c2ccccc2Sc2ccc(Cl)cc21 (stereo not given)	–	22.4 µM (active)
CCOC(=O)c1c(N)sc2c1CCN(Cc1ccccc1)C2	–	11.2 µM (active)
CCCCN=C(N)N=C(N)N	0.948% (inactive)	–
CCOC(=O)[C@H](CCc1ccccc1)N[C@@H](C)C(=O)N1[C@H](C(=O)O)C[C@@H]2CCC[C@@H]21	-0.0266% (inactive)	–
CN(C)CCOC(c1ccc(Cl)cc1)c1ccccn1 (stereo not given)	1.88% (inactive)	–
Cc1cn([C@H]2C[C@H](F)[C@@H](CO)O2)c(=O)[nH]c1=O	-5.75% (inactive)	–
C[C@H]1O[C@@H](O[C@H]2CC[C@@]3(C)[C@H](CC[C@@H]4[C@@H]3C[C@@H](O)[C@]3(C)[C@@H](C5=CC(=O)OC5)CC[C@]43O)C2)C[C@H](O)[C@@H]1O[C@H]1C[C@H](O)[C@H](O[C@H]2C[C@H](O)[C@H](O[C@@H]3O[C@H](CO)[C@@H](O)[C@H](O)[C@H]3O)[C@@H](C)O2)[C@@H](C)O1	-0.158% (inactive)	–
COc1ccc(C(=O)c2ccccc2O)c(O)c1	14.9% (inactive)	–
CC(=O)N[C@@H](CCC(=O)O)C(=O)O	-0.648% (inactive)	–
CN1CCC[C@@H]1CCO[C@](C)(c1ccccc1)c1ccc(Cl)cc1	-0.809% (inactive)	–
NC(=S)N/N=C/c1cccnc1	-11.6% (inactive)	–
Cc1ncc(CO)c(C=O)c1O	-3.85% (inactive)	–
CCN(CC)CCOc1ccccc1C(=O)CCc1ccccc1	-3.28% (inactive)	–
CC(C)(C)NCC(O)COc1cccc2c1C[C@H](O)[C@H](O)C2 (stereo not given in full)	-0.0039% (inactive)	–
NS(=O)(=O)c1cc(C(=O)O)cc(N2CCCC2)c1Oc1ccccc1	-3.9% (inactive)	–
CC(C(=O)O)c1cccc(Oc2ccccc2)c1 (stereo not given)	17.6% (inactive)	–
O=C(c1ccc(F)cc1)C1CCN(CCn2c(=S)[nH]c3ccccc3c2=O)CC1	-2.47% (inactive)	–

— PubChem BioAssay (NCATS)
